For assay [1], the target named is Thyrotropin receptor (Homo sapiens) (UniProt P16473). Put plainly: qHTS assay to identify small molecule agonists of the thyroid stimulating hormone receptor (TSHR) signaling pathway (AID 1224843; calls by dose curve; further: nearly all actives have a fitted effect of over 45% in size). In short, it runs like this:
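Compounds are titrated over 15 concentrations, in triplicate, onto TSHR-HEK293 cells seeded at 800/well. Plates sit 30 min at room temperature before cAMP-d2 and anti-cAMP cryptate are added; signal is read after a further hour.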
For orientation: In qHTS, concentration-response curves come from the screen itself.

Assay [2] is described as follows: qHTS assay to identify small molecule agonists of the hypoxia (HIF-1) signaling pathway - cell viability counter screen (AID 1224844; calls by dose curve; further: nearly all actives have a fitted effect of over 50% in size; further: potency means the concentration at half of the fitted maximal effect). An outline of the steps: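 Cytotoxicity was measured in parallel with the HRE-driven beta-lactamase readout: after 17 hrs of compound exposure at 37C, HRE-bla ME-180 cells received CellTiter-Glo and luminescence was recorded 30 min later.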

Assay [3] in a line: qHTS assay to identify small molecule agonists of H2AX (AID 1224845; active means well fitted activation curve with a large enough effect in the signal ratio in the repeat runs, not every such curve was filed as active; the % refers to the signal ratio). In short, it runs like this: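 Wild-type CHO-K1 cells plated overnight, then exposed 3 hr at 37C to compounds at 15 concentrations (0.76% DMSO). Lysed, then HTRF anti-pH2AX(S139)-cryptate/anti-H2AX-d2 detection after 24 hr at room temperature; emissions 665 and 620 nm.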
Assay [4] is described as follows: qHTS assay to identify small molecule agonists of H2AX - cell viability counter screen (AID 1224847; calls by dose curve; further: top concentration of the series differs between compounds; nearly all actives have a fitted effect of over 30% in size). An outline of the steps: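 Read-out: CellTiter-Glo luminescence, 30 min RT. Cells: wild-type CHO-K1, 1000/well, 10% FBS, plated overnight at 37C. Treatment: 15 concentrations, 3 hr, 37C, 0.76% DMSO.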
Assay [5] can be described thus: A CellTox Green Cytotoxicity Assay to monitor cytotoxicity in HEK293 cells - 0 hour (AID 1224869). Further: nearly all actives have a fitted effect of over 50% in size. An outline of the steps: (§1)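 Cells (HEK293, 600/well) and dye reagent are dispensed together. After 5 h at 37 C, 23 nL compound is pinned in. Plates stay at 37 C for 40 h with fluorescence read at 0h, 8h, 16h, 24h, 32h and 40h.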
Assay [6] in a line: A CellTox Green Cytotoxicity Assay to monitor cytotoxicity in HEK293 cells - 40 hour (AID 1224871). Further: nearly all actives have a fitted effect of over 45% in size. In short, it runs like this: as §1
A short description of assay [7]: qHTS RealTime-Glo MT Cell Viability Assay in HEK293 cells - 16 hour (AID 1224872). Further: nearly all actives have a fitted effect of over 50% in size. Further: potency means the concentration at half of the fitted maximal effect. In short, it runs like this: (§2)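 Tox21 10K qHTS, HEK293, 600 cells/well, RealTime-Glo reagent co-dispensed with cells; 5 h preincubation, compound by pintool, 37 C, luminescence at 0–40 h.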
Assay [8] in a line: qHTS RealTime-Glo MT Cell Viability Assay in HEK293 cells - 40 hour (AID 1224874). Further: nearly all actives have a fitted effect of over 50% in size. Further: potency means the concentration at half of the fitted maximal effect. The following applies: RealTime-Glo luminescence; max response: hits give low values. An outline of the steps:
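Real-time viability in HEK293: signal arises when living cells convert a prosubstrate for NanoLuc in the medium, so luminescence tracks viable cell number. Compound (23 nL, DMSO) added 5 h post-seeding; kinetic reads at 0–40 h, 37 C.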

A short description of assay [9]: A CellTox Green Cytotoxicity Assay to monitor cytotoxicity in HEK293 cells - 24 hour (AID 1224875). Further: series mostly up to about 77 µM; nearly all actives have a fitted effect of over 45% in size. In short, it runs like this: as §1
Assay [10] can be described thus: A CellTox Green Cytotoxicity Assay to monitor cytotoxicity in HepG2 cells - 16 hour (AID 1224876). Further: nearly all actives have a fitted effect of over 45% in size. In short, it runs like this: (§3)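 Cells and non-lytic dye reagent are dispensed together (600 HepG2 cells/well) and incubated 5 h before DMSO compound transfer. Kinetic fluorescence is then recorded in the same wells during 40 h at 37 C.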
Assay [11] is described as follows: A CellTox Green Cytotoxicity Assay to monitor cytotoxicity in HepG2 cells - 24 hour (AID 1224878). Further: nearly all actives have a fitted effect of over 45% in size. In short, it runs like this:
as §3

A short description of assay [12]: A CellTox Green Cytotoxicity Assay to monitor cytotoxicity in HepG2 cells - 40 hour (AID 1224879). Further: nearly all actives have a fitted effect of over 40% in size. In short, it runs like this:
as §3

Assay [13] is described as follows: qHTS assay to identify small molecule agonists of the hypoxia (HIF-1) signaling pathway (AID 1224846; active means well fitted activation curve with a large enough effect in the signal ratio in the repeat runs, not every such curve was filed as active; the % refers to the signal ratio). An outline of the steps:
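Compounds from the Tox21 10K library, dissolved in DMSO, are tested for induction of a hypoxia response element–controlled beta-lactamase reporter in ME-180 cells. Exposure lasts 17 hrs at 37C after a 5 hr settling period, followed by CCF4-AM FRET substrate.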

Assay [14] can be described thus: qHTS RealTime-Glo MT Cell Viability Assay in HepG2 cells - 24 hour (AID 1224867). Further: nearly all actives have a fitted effect of over 50% in size. In short, it runs like this: (§4)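 Cells + NanoLuc/prosubstrate dispensed (600 cells/well) → 5 h at 37 C/5% CO2 → compounds in DMSO transferred → 40 h incubation at 37 C, luminescence read at 0, 8, 16, 24, 32, 40 h.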
A short description of assay [15]: qHTS RealTime-Glo MT Cell Viability Assay in HepG2 cells - 40 hour (AID 1224870). Further: nearly all actives have a fitted effect of over 50% in size. In short, it runs like this:
(§5)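 HepG2 cells mixed with RealTime-Glo MT reagents (NanoLuc plus cell-permeant prosubstrate) were seeded at 600 cells/well, incubated 5 h at 37 C/5% CO2, then pinned with compounds in DMSO; nonlytic luminescence tracked viability during 40 h treatment.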

Assay [16] is described as follows: qHTS RealTime-Glo MT Cell Viability Assay in HepG2 cells - 8 hour (AID 1224873). Further: nearly all actives have a fitted effect of over 55% in size. In short, it runs like this:
as §5

Assay [17] can be described thus: qHTS RealTime-Glo MT Cell Viability Assay in HepG2 cells - 32 hour (AID 1224877). Further: nearly all actives have a fitted effect of over 55% in size. In short, it runs like this: as §4
The nature of assay [18]: qHTS RealTime-Glo MT Cell Viability Assay in HEK293 cells - 32 hour (AID 1224868). An outline of the steps:
as §2

Values without a mark were called inactive. Results filed as inconclusive are left out. Calls of active or inactive are those of the source. Unless noted, the call rests on the fitted dose curve; in most records, active means well fitted curve in the direction sought with a large enough effect in the repeat runs; inconclusive means weak or mixed curves; inactive means no such curve, though single readings can be large; an effect the other way counts as inactive or inconclusive.
On the % scale 0 is the no-effect control and ±100 the full control effect.

Sequence of Thyrotropin receptor (Homo sapiens) (P16473 whole entry, looked up): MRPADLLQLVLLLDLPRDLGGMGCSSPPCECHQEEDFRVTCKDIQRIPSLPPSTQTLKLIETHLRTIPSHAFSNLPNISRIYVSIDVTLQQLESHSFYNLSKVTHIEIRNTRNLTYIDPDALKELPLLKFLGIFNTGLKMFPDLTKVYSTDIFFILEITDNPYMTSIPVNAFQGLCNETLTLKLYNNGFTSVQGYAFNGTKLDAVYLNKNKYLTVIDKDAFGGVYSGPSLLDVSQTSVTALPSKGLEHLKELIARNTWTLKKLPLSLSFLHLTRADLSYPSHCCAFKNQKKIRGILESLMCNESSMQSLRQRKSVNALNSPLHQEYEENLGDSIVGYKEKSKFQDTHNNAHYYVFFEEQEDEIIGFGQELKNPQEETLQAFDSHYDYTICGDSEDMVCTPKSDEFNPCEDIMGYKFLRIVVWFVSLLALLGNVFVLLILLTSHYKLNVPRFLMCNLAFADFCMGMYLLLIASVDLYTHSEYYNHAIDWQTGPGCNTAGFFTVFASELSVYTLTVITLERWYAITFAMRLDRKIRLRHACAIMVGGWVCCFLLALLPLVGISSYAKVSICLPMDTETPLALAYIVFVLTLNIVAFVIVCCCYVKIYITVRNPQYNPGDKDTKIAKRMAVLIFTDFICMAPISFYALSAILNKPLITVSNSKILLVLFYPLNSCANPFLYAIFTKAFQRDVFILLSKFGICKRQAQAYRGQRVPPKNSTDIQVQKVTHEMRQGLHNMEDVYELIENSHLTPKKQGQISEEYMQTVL

Consider `CNS(=O)(=O)c1cc(C(=O)N2CCC(CCN3C4CCC3CC(n3c(C)nc5ccccc53)C4)(c3cccc(F)c3)CC2)c(Cl)cc1F` (stereo not given), for which the Potency result in [1], in assay [3], in [4], in [5], in assay [6] and in assay [9] was “inactive” each time. In addition, the Potency entry in assay [10], in assay [11] and in assay [12] was “inactive” throughout. The Potency in assay [2] was 3.89 µM (active); in assay [7], 4.36 µM (active); in [8], 4.36 µM (active).
As for `O=C1OC[C@H](Cc2cccc(O)c2)[C@H]1Cc1cccc(O)c1`, the Potency entry in assay [1], in assay [2], in [4], in assay [14], in [5] and in assay [15] was “inactive” throughout. Further, the Potency result in assay [6], in assay [7], in assay [16], in assay [9], in assay [10] and in assay [17] was “inactive” each time. For the same compound, the Potency result in assay [11] and in assay [12] was “inactive” throughout. For the same compound, the compound was classed as inactive in [13]. Further, in assay [8], the max response is -19.7%.
Regarding `Cc1ccc(N(CC2=NCCN2)c2cccc(O)c2)cc1`, the Potency entry in assay [1], in [2], in [3], in assay [14], in [18] and in assay [5] was “inactive” each time. Moreover, the Potency entry in assay [6], in assay [7], in assay [16], in assay [9], in assay [10] and in assay [17] was “inactive” throughout. Moreover, the Potency result in [11] and in [12] was “inactive” in each case. Also, the max response in [8] was -23.3%.
With `Nc1nc2ccc(OC(F)(F)F)cc2s1`, the Potency entry in assay [1], in assay [2], in assay [3], in assay [4], in [14] and in assay [5] was “inactive” throughout. For the same compound, the Potency result in assay [15], in assay [6], in [7], in assay [16], in [9] and in [10] was “inactive” in each case. Also, the Potency result in [17] and in assay [11] was “inactive” throughout.
For `CC(C(=O)O)c1ccc(C(=O)c2cccs2)cc1` (stereo not given), the Potency result in [1], in [2], in assay [3], in assay [4], in [14] and in assay [5] was “inactive” throughout. In addition, the Potency result in assay [15], in assay [6], in assay [7], in [16], in assay [9] and in assay [10] was “inactive” in each case. In addition, the Potency result in assay [17], in [11] and in [12] was “inactive” each time. The max response in assay [8] is 0.273%.
Take `O=S(=O)(Cl)c1c(Cl)cccc1Cl`: the Potency result in [1], in assay [2], in assay [3], in assay [14], in assay [18] and in assay [5] was “inactive” in each case. Moreover, the Potency result in assay [15], in [6], in assay [7], in [16], in assay [9] and in assay [10] was “inactive” throughout. For the same compound, the Potency entry in assay [17], in [11] and in assay [12] was “inactive” each time. Besides, the max response in assay [8] was -11.9%.
As to `CCOC(=O)Oc1ccc(CCNC(=O)[C@H](CCSC)NC(C)=O)cc1OC(=O)OCC`, the Potency result in [1], in [2], in assay [4], in assay [14], in assay [5] and in assay [15] was “inactive” each time. For the same compound, the Potency entry in [6], in [7], in [16], in [9], in [10] and in assay [17] was “inactive” throughout. Also, the Potency result in assay [11] and in assay [12] was “inactive” in each case. Moreover, the outcome in [13] was inactive. Further, in assay [8], the max response is 14.4%.
`COc1ccc(-c2cc(=S)ss2)cc1`: the Potency result in assay [1], in assay [2], in assay [3], in [4], in assay [14] and in [5] was “inactive” each time. Besides, the Potency result in assay [15], in assay [6], in assay [7], in assay [16], in assay [9] and in assay [10] was “inactive” in each case. Also, the Potency entry in [17], in [11] and in assay [12] was “inactive” in each case.
As to `C=C(C)c1ccccc1`, the Potency entry in assay [1], in assay [2], in assay [3], in assay [4], in assay [14] and in assay [5] was “inactive” in each case. The Potency entry in assay [15], in assay [6], in assay [7], in assay [16], in [9] and in assay [17] was “inactive” in each case. Further, the Potency entry in assay [11] and in assay [12] was “inactive” each time. Besides, in assay [8], the max response is 1.05%.
